Potency, viability change, negative = cytotoxic and activity change, negative = cytotoxicity data for 72 molecules are collected here from PubChem BioAssay (Tox21).

Test [1] can be described thus: cAMP Responsive Elements (CRE) small molecule antagonists, cell-based qHTS assay: qHTS cell viability counter screen (AID 2060913). Note: nearly all actives have a fitted effect of over 40% in size. A digest of the protocol: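 Cytotoxicity counter screen multiplexed with the CRE-bla antagonist read: HEK293T cells in DMEM with dialyzed FBS and 25 mM HEPES were treated 3 hrs under 0.25 uM final NKH477, then viability measured by CellTiter-Glo luminescence.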
On the technique in general: qHTS replaces the single test concentration by a dilution series.

The nature of test [2]: cAMP Responsive Elements (CRE) small molecule agonists, cell-based qHTS assay: qHTS cell viability counter screen (AID 2060914).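 Note: viability read after 3 h of compound exposure; nearly all actives have a fitted effect of over 50% in size.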 The gist of the method:
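CRE-bla HEK293T cells in 10% dialyzed FBS medium were exposed to compounds for 3 h at 37C after 18 h plating. CellTiter-Glo was then added in the same wells, and luminescence was read after 30 min at room temperature.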

Records with an inconclusive call do not appear. Unmarked numbers belong to inactive results. Activity calls are given as the source filed them. Calls come from the whole dose curve; as a rule, active = well fitted cell-killing curve with a large enough effect in the repeat runs; inconclusive = weak or mixed curves, or effect the other way; inactive = flat fitted curve, though single readings scatter.
% is set by controls: 0 for no effect and ±100 for the full control effect.

With `OC1(c2ccc(Cl)cc2)CCNCC1`, the Potency entry in test [1] and in test [2] was “inactive” in each case.
For `CCC(C)[O-].CCC(C)[O-].CCOC(=O)/C=C(/C)[O-].[Al+3]`, the Potency result in test [1] and in test [2] was “inactive” each time.
For the molecule `CC(C)(C)c1nnc(NS(=O)(=O)c2ccc(N)cc2)s1`, the Potency entry in test [1] and in test [2] was “inactive” each time.
In the case of `CCOC(=O)C(Br)c1ccccc1` (centres undefined), the Potency entry in test [1] and in test [2] was “inactive” in each case.
Regarding `COC(=O)CCC(=O)O`, the Potency result in test [1] and in test [2] was “inactive” in each case.
With `O=C1C(N(CO)C(=O)NCO)N(CO)C(=O)N1CO` (centres undefined), the Potency result in test [1] and in test [2] was “inactive” throughout.
Consider `C/C=C/C(=O)OCC(C)C`, for which the Potency entry in test [1] and in test [2] was “inactive” throughout.
For the molecule `CCC(C)C1CCCCC1=O` (centres undefined), the Potency result in test [1] and in test [2] was “inactive” each time.
Take `CCCCC(CC)CCC(CC(C)C)OS(=O)(=O)O` (centres undefined): the Potency result in test [1] and in test [2] was “inactive” in each case.
Consider `CC(=O)CC/C=C(\C)CCC=C(C)C`, for which the Potency entry in test [1] and in test [2] was “inactive” throughout.
On to `CCOc1ccc(OCC)c(Cl)c1`, for which the Potency result in test [1] and in test [2] was “inactive” throughout.
As for `COc1ccc(/C=N/NC(=O)c2ccncc2)cc1OC`, the Potency result in test [1] and in test [2] was “inactive” in each case.
With `CCCCCCCCNC`, the Potency result in test [1] and in test [2] was “inactive” each time.
`CO[C@]1(NC(=O)CSC(F)F)C(=O)N2C(C(=O)O)=C(CSc3nnnn3CCO)CO[C@H]21`: the Potency entry in test [1] and in test [2] was “inactive” in each case.
Take `NCCNCCO`: the Potency entry in test [1] and in test [2] was “inactive” throughout.
Take `CC(C)(C)c1cc(CCC(=O)OCC(COC(=O)CCc2cc(C(C)(C)C)c(O)c(C(C)(C)C)c2)(COC(=O)CCc2cc(C(C)(C)C)c(O)c(C(C)(C)C)c2)COC(=O)CCc2cc(C(C)(C)C)c(O)c(C(C)(C)C)c2)cc(C(C)(C)C)c1O`: the Potency result in test [1] and in test [2] was “inactive” throughout.
With `CCCCCCCC/C=C\CCCCCCCCN`, the Potency entry in test [1] and in test [2] was “inactive” each time.
As for `CCCCCC1CCC(=O)O1` (centres undefined), the Potency result in test [1] and in test [2] was “inactive” throughout.
Take `C[C@H]1c2cccc(O)c2C(O)=C2C(=O)[C@]3(O)C(O)=C(C(N)=O)C(=O)[C@@H](N(C)C)[C@@H]3[C@@H](O)[C@@H]21`: the Potency entry in test [1] and in test [2] was “inactive” in each case.
Regarding `CC(=O)CC(=O)c1ccccc1`, the Potency result in test [1] and in test [2] was “inactive” in each case.
For `NNC(=O)c1ccncc1`, the Potency entry in test [1] and in test [2] was “inactive” in each case.
With `O=C(O)Cc1cc(I)c(Oc2ccc(O)c(I)c2)c(I)c1`, the Potency result in test [1] and in test [2] was “inactive” each time.
In the case of `O=C(COc1ccc(Cl)cc1)N1CCN(Cc2ccc3c(c2)OCO3)CC1`, the Potency entry in test [1] and in test [2] was “inactive” in each case.
As to `O=C(O)c1nc(Cl)c(Cl)c(Cl)c1Cl`, the Potency entry in test [1] and in test [2] was “inactive” throughout.
Consider `NC[C@H]1O[C@H](O[C@H]2[C@H](O)[C@@H](O[C@H]3O[C@H](CO)[C@@H](O)[C@H](N)[C@H]3O)[C@H](N)C[C@@H]2N)[C@H](N)[C@@H](O)[C@@H]1O`, for which the viability change, negative = cytotoxic in test [1] is -2.98% [at 18.9 µM]. The activity change, negative = cytotoxicity in test [2] was -6.94% [at 18.9 µM].
Turning to `C[n+]1ccccc1/C=N/O`, the Potency result in test [1] and in test [2] was “inactive” in each case.
Regarding `COC(=O)CCCCC(CCSS/C(CCO)=C(\C)N(C=O)Cc1cnc(C)nc1N)SC(C)=O` (centres undefined), the Potency result in test [1] and in test [2] was “inactive” in each case.
Regarding `Cc1[nH]nc2c1N=C(c1ccccc1Cl)c1cc([N+](=O)[O-])ccc1N2`, the Potency entry in test [1] and in test [2] was “inactive” in each case.
As to `CNC(=O)[C@H]1O[C@@H](n2cnc3c(NCc4cc(Cl)ccc4OCc4cc(C)no4)ncnc32)[C@H](O)[C@@H]1N`, the Potency entry in test [1] and in test [2] was “inactive” in each case.
For the molecule `O=C(O)COC(=O)Cc1ccccc1Nc1c(Cl)cccc1Cl`, the Potency entry in test [1] and in test [2] was “inactive” each time.
Consider `CC(C)(C)C(=O)/C=C/c1ccc(Cl)cc1`, for which the Potency entry in test [1] and in test [2] was “inactive” throughout.
Consider `CCOCCn1c(C2CCN(CCc3ccc(C(C)(C)C(=O)O)cc3)CC2)nc2ccccc21`, for which the Potency entry in test [1] and in test [2] was “inactive” throughout.
For `CC(=O)N[C@@H](CCC(N)=O)C(=O)O`, the Potency entry in test [1] and in test [2] was “inactive” throughout.
With `CCC(=O)Nc1ccc(O)cc1`, the Potency result in test [1] and in test [2] was “inactive” each time.
For `CC(=O)Nc1ccc(OC(=O)c2ccccc2OC(C)=O)cc1`, the Potency result in test [1] and in test [2] was “inactive” throughout.
Regarding `CC(CN(C)C)CN1c2ccccc2CCc2ccccc21` (centres undefined), the Potency result in test [1] and in test [2] was “inactive” each time.
Regarding `COc1ccc2c(c1)c(CC(=O)OC/C=C(\C)CC/C=C(\C)CCC=C(C)C)c(C)n2C(=O)c1ccc(Cl)cc1`, the Potency entry in test [1] and in test [2] was “inactive” in each case.
For the molecule `O=C(O)Cc1cccc2ccccc12`, the Potency result in test [1] and in test [2] was “inactive” in each case.
With `C=CCCCCCCCCCCCCCCCC`, the viability change, negative = cytotoxic in test [1] is -4.37% [at 8.39 µM]. In addition, the activity change, negative = cytotoxicity in test [2] is -18.5% [at 8.39 µM].
As to `CC(=O)N(O)CCCCCNC(=O)CCC(=O)N(O)CCCCCNC(=O)CCC(=O)N(O)CCCCCN`, the Potency entry in test [1] and in test [2] was “inactive” in each case.
Take `COC(=O)C1=C(C)NC(C)=C(C(=O)OCCN2CCN(C(c3ccccc3)c3ccccc3)CC2)C1c1cccc([N+](=O)[O-])c1` (centres undefined): the Potency result in test [1] and in test [2] was “inactive” each time.
In the case of `C[C@@H]1C[C@H]2[C@@H]3CCC4=CC(=O)C=C[C@]4(C)[C@@]3(Cl)[C@@H](O)C[C@]2(C)[C@@]1(OC(=O)c1ccco1)C(=O)CCl`, the Potency entry in test [1] and in test [2] was “inactive” throughout.
`COc1nccnc1CC(C)C`: the Potency entry in test [1] and in test [2] was “inactive” throughout.
As to `CCN(CC)CCOc1ccc2c(c1)C(=O)c1cc(OCCN(CC)CC)ccc1-2`, the Potency result in test [1] and in test [2] was “inactive” each time.
Turning to `O=C1NCC2(CCN(CCc3ccccc3)CC2)O1`, the Potency result in test [1] and in test [2] was “inactive” each time.
For the molecule `CC(=O)/C=C/C1C(C)=CCC(C)C1(C)C` (centres undefined), the Potency entry in test [1] and in test [2] was “inactive” throughout.
Consider `O=c1c(-c2ccc(O)cc2)coc2cc(O)ccc12`, for which the Potency result in test [1] and in test [2] was “inactive” each time.
For `Cc1cc(CC(=O)O)n(C)c1C(=O)c1ccc(Cl)cc1`, the Potency entry in test [1] and in test [2] was “inactive” each time.
In the case of `CC(C)C(=O)OCC(C)(C)C(O)C(C)C` (centres undefined), the Potency result in test [1] and in test [2] was “inactive” each time.
Turning to `Cc1c(C)c2c(c(C)c1OC(=O)c1cccnc1)CC[C@@](C)(CCC[C@H](C)CCC[C@H](C)CCCC(C)C)O2`, the Potency entry in test [1] and in test [2] was “inactive” in each case.
With `CCOC(=O)[C@H](CCc1ccccc1)N[C@@H](C)C(=O)N1CCC[C@H]1C(=O)O`, the Potency result in test [1] and in test [2] was “inactive” throughout.
As for `CO[C@@]1(NC(=O)C(C(=O)O)c2ccc(O)cc2)C(=O)N2C(C(=O)O)=C(CSc3nnnn3C)CO[C@@H]21` (some centres undefined), the Potency result in test [1] and in test [2] was “inactive” in each case.
On to `NC(N)=NC(N)=NCCc1ccccc1`, for which the Potency result in test [1] and in test [2] was “inactive” in each case.
For `CN1C(=O)CC(C)(c2ccccc2)C1=O` (centres undefined), the Potency result in test [1] and in test [2] was “inactive” throughout.
As for `C=C(C)C1CCC(C)(O)CC1` (centres undefined), the Potency entry in test [1] and in test [2] was “inactive” in each case.
`CCCCCCCCCCCCSC`: the Potency result in test [1] and in test [2] was “inactive” in each case.
Take `[O]=[Bi]`: the viability change, negative = cytotoxic in test [1] is -2.63% [at 8.39 µM]. The activity change, negative = cytotoxicity in test [2] was -8.94% [at 8.39 µM].
In the case of `C[C@]12CCC(=O)C=C1CC[C@H]1[C@@H]3CC[C@](O)(C(=O)CO)[C@@]3(C)C[C@H](O)[C@@]12F`, the Potency result in test [1] and in test [2] was “inactive” in each case.
As to `NS(=O)(=O)c1ccc(N2CCCCS2(=O)=O)cc1`, the Potency entry in test [1] and in test [2] was “inactive” throughout.
With `CCCCC1CCC(=O)O1` (centres undefined), the Potency entry in test [1] and in test [2] was “inactive” throughout.
Take `Clc1ccc(Cn2c(CN3CCCC3)nc3ccccc32)cc1`: the Potency result in test [1] and in test [2] was “inactive” throughout.
As for `COCCCOc1ccnc(CS(=O)c2nc3ccccc3[nH]2)c1C` (centres undefined), the Potency entry in test [1] and in test [2] was “inactive” in each case.
As to `CC(C)(CCl)c1ccccc1`, the Potency entry in test [1] and in test [2] was “inactive” throughout.
For `CCCCC(C=O)CC` (centres undefined), the Potency entry in test [1] and in test [2] was “inactive” throughout.
`CCCOC(C(=O)OC1CCN(C)CC1)(c1ccccc1)c1ccccc1`: the Potency entry in test [1] and in test [2] was “inactive” throughout.
In the case of `O=C(O[C@@H]1Cc2c(O)cc(O)cc2O[C@@H]1c1cc(O)c(O)c(O)c1)c1cc(O)c(O)c(O)c1`, the Potency result in test [1] and in test [2] was “inactive” in each case.
Take `CC1c2ccccc2CN1NC(=O)c1ccc(Cl)c(S(N)(=O)=O)c1` (centres undefined): the Potency entry in test [1] and in test [2] was “inactive” in each case.
Regarding `COc1cc(S(=O)(=O)Nc2ccccc2)c(OC)cc1N`, the Potency entry in test [1] and in test [2] was “inactive” in each case.
Take `CCCCCCCCc1ccc(S(=O)(=O)O)cc1`: the Potency entry in test [1] and in test [2] was “inactive” in each case.
On to `Oc1ccc(C2CNCCc3c2cc(O)c(O)c3Cl)cc1` (centres undefined), for which the Potency entry in test [1] and in test [2] was “inactive” each time.
In the case of `CN(C)CCOC(c1ccccc1)c1ccccc1`, the Potency entry in test [1] and in test [2] was “inactive” in each case.
Turning to `COc1ccc(/C=C/S(=O)(=O)NC(=O)c2ccc(C)cc2Cl)cc1`, the Potency entry in test [1] and in test [2] was “inactive” each time.
